We go through 6 compounds from PubChem BioAssay (NCATS).

Assay [1] in a line: Cell Viability - BJ (AID 421; calls by dose curve;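 also: potency is read from the fitted curve at half-maximal effect; cells exposed to compound for 40 hours at 37 °C before readout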). The conditions noted are these: BJ fibroblast viability, qHTS. In outline:
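Normal human BJ foreskin fibroblasts, 1500/well in complete medium, treated 40 hr at 37 °C. Cellular ATP by CellTiter-Glo luminescence; normalized to DMSO and 100 uM tamoxifen, AC50 from Hill fit.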
Background: Quantitative high-throughput screening tests each substance at several concentrations.

The nature of assay [2]: Cell Viability - Jurkat (AID 426;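 active = dose-dependent loss of cell ATP signal giving a full or clear fitted curve, ranked by lower potency value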; also: potency is read from the fitted curve at half-maximal effect). The conditions noted are these: qHTS. In outline:
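Jurkat (Clone E6-1) cells, 5000/well in complete medium, exposed to compounds for 40 hr at 37C; intracellular ATP measured by CellTiter-Glo luminescence after 20 min at room temperature. AC50 from Hill fits.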

Assay [3] in a line: Cell Viability - Hek293 (AID 427;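 active = compounds whose dose-response curve shows a full or clear partial loss of cell viability, called from curve shape rather than a numeric limit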;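 also: potency is read from the fitted curve at half-maximal effect; cells exposed to compound for 40 hours at 37 °C before reading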). The conditions noted are these: qHTS. In outline:
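HEK293 cells in complete medium were exposed to compound for 40 hr at 37 °C, then cellular ATP was read by CellTiter-Glo luminescence. Data were normalized to DMSO (basal) and 100 uM tamoxifen (100% inhibition), and AC50 came from Hill fits.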

Assay [4] can be described thus: Cell Viability - HepG2 (AID 433; calls by dose curve;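 also: potency is read from the fitted curve at half-maximal effect; potency for ATP loss meaning cytotoxicity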). The settings on record: qHTS. In outline: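 HepG2 hepatocellular carcinoma cells (1500/well) were treated with compounds for 40 h at 37 °C in complete medium; intracellular ATP was read by CellTiter-Glo luminescence. Data were normalized to DMSO and 100 uM tamoxifen, and AC50 came from Hill fits.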
Assay [5] is described as follows: Cell Viability - MRC5 (AID 434; calls by dose curve;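 also: potency is read from the fitted curve at half-maximal effect; potency reflects cytotoxicity seen as loss of intracellular ATP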). The settings on record: MRC5 lung fibroblast viability, qHTS. A digest of the protocol: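 MRC5 normal human lung fibroblasts (1500/well) were treated with compounds for 40 hr at 37 °C in complete medium, and viable cells were measured as intracellular ATP by CellTiter-Glo luminescence. AC50 came from Hill fits, normalized to DMSO and 100 uM tamoxifen.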

Assay [6] in a line: Cell Viability - SK-N-SH (AID 435; calls by dose curve;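 also: potency is read from the fitted curve at half-maximal effect; compound exposure lasted 40 h at 37 °C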). The settings on record: SK-N-SH neuroblastoma cell viability qHTS. A digest of the protocol:
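SK-N-SH human neuroblastoma cells (1500/well) were exposed to compounds in complete medium for 40 h at 37 °C, and intracellular ATP was then measured by CellTiter-Glo luminescence. AC50 was taken from Hill fits, normalized to DMSO and 100 uM tamoxifen.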

Assay [7] has as its target Mitogen-activated protein kinase 10 (Mus musculus) (UniProt Q61831). The assay is described as follows: JNK3 AlphaScreen Assay (AID 530; active = well fitted curve in either direction with a large enough effect, not every such curve was filed as active;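 also: kinase came from lysate of stimulated human HepG2 cells; signal reports phosphorylation of biotinylated GST-cJun 1-79 at Ser73 with 10 µM ATP; % is scaled to controls: 0 for no effect and ±100 for the full control effect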). The settings on record: JNK3 lysate, c-Jun phosphorylation; series mostly up to 57.1 µM. A digest of the protocol: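 Inhibitors reduce antibody binding to phosphorylated biotin-cJun, lowering AlphaScreen luminescence. Lysates from HepG2 cells pre-activated by IL-1beta plus TNF-alpha supplied JNK3; compounds were titrated.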

The nature of assay [8]: Cell Viability - N2a (AID 540). Also: nearly all actives have a fitted effect of over 45% in size. Also: potency is read from the fitted curve at half-maximal effect.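 As to activity change, negative = cytotoxicity: plate controls were DMSO alone for no effect and tamoxifen control for full effect.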 The conditions noted are these: N2a mouse neuroblastoma cell viability; activity change, negative = cytotoxicity: at 92.2 µM (top of the series). A digest of the protocol: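 Mouse neuroblastoma N2a cells, 1500/well, exposed to compounds 40 h at 37 °C in complete medium. Viability measured as cellular ATP by CellTiter-Glo luminescence; AC50 from Hill fits of concentration-response.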

Assay [9] in a line: Cell Viability - NIH 3T3 (AID 541).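 Also: plate controls were DMSO alone for no effect and tamoxifen positive control for full effect; nearly all actives have a fitted effect of over 25% in size.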 The conditions noted are these: NIH 3T3 cell viability, qHTS; activity change, negative = cytotoxicity: at 92.2 µM (top of the series). A digest of the protocol: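 Mouse NIH 3T3 fibroblasts, 1000 cells/well, rested 5 hr at 37 °C, then exposed to compound for 40 hr at 37 °C in complete medium. Viability read as intracellular ATP by CellTiter-Glo luminescence; AC50 from Hill-equation fits of concentration-response data.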

Assay [10] in a line: Cell Viability - HUV-EC-C (AID 542). Also: nearly all actives have a fitted effect of over 35% in size. Also: potency is read from the fitted curve at half-maximal effect. As to activity change, negative = cytotoxicity: % is scaled to controls: 0 for no effect and ±100 for the full control effect. The conditions noted are these: HUV-EC-C endothelial cell viability, qHTS; series mostly up to 92.2 µM. In outline: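 HUV-EC-C human vascular endothelial cells, 1000/well, exposed to compound for 40 hr at 37 °C in complete medium. Intracellular ATP was read by CellTiter-Glo luminescence. AC50 came from Hill-equation fits of concentration-response data.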

Assay [11] is described as follows: Cell Viability - H-4-II-E (AID 543). Also: nearly all actives have a fitted effect of over 35% in size. Also: potency is read from the fitted curve at half-maximal effect. The settings on record: H-4-II-E rat hepatoma viability; series mostly up to 92.2 µM. A digest of the protocol: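 Rat hepatoma H-4-II-E cells, 1500 per well, treated 40 h at 37 °C in complete medium. Cellular ATP read by CellTiter-Glo luminescence; AC50 from Hill fits of concentration-response.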
Assay [12] can be described thus: Cell Viability - SH-SY5Y (AID 544). Also: nearly all actives have a fitted effect of over 55% in size. Also: potency is read from the fitted curve at half-maximal effect. The settings on record: SH-SY5Y neuroblastoma cell viability; viability change, negative = cytotoxic: at 92.2 µM (top of the series). In outline: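 SH-SY5Y human neuroblastoma cells (1500/well) incubated 5 h, then compound-treated 40 h at 37 °C in complete medium. Viability read as intracellular ATP by CellTiter-Glo luminescence after 20 min; AC50 from Hill-equation fits of qHTS concentration-response.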

A short description of assay [13]: Cell Viability - Renal Proximal Tubule (AID 545). Also: nearly all actives have a fitted effect of over 40% in size. Also: potency is read from the fitted curve at half-maximal effect. The settings on record: renal proximal tubule cells viability, primary cells of rat origin; series mostly up to 91.7 µM. In outline:
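Primary rat renal proximal tubule cells (1000/well) were treated with compounds for 40 hr at 37 °C in complete medium. Intracellular ATP was measured by CellTiter-Glo luminescence, and AC50 values came from Hill-equation fits of concentration-response data.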

Assay [14] can be described thus: Cell Viability - Mesenchymal (AID 546).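 Also: cells exposed to compound for 40 hours before reading.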 Also: potency is read from the fitted curve at half-maximal effect. The conditions noted are these: mesenchymal cells viability, qHTS; series mostly up to 91.7 µM. A digest of the protocol: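 Normal human renal glomerulus-derived kidney mesenchymal cells, 1000 per well in complete medium, were treated with compounds for 40 hr at 37 °C. Viability was read as intracellular ATP by CellTiter-Glo luminescence; AC50 values came from Hill-equation fits of qHTS concentration-response data.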

Assay [15] is described as follows: Cellular Toxicity (caspase-3) HepG2 (AID 654). Also: potency is read from the fitted curve at half-maximal effect.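 As to caspase-3 activation: cells exposed to compound for 16 hours before reading; 0% = DMSO alone and 100% = caspase signal from 100 µM tamoxifen.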 The settings on record: HepG2 caspase-3 activation, luminescence; series mostly up to 92.2 µM. A digest of the protocol: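 HepG2 cells (1500/well) were treated 16 h at 37 °C in complete medium, then caspase 3/7 activity was read by Caspase-Glo luminescence. Data were normalized to DMSO and 100 uM tamoxifen; AC50 came from Hill-equation fits of qHTS concentration-response.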

Assay [16] in a line: Cellular Toxicity (caspase-3) Jurkat (AID 655).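 Also: cells exposed to compound for 16 h at 37 °C before reading.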 The conditions noted are these: Jurkat caspase-3 activation, luminescence; caspase-3 activation: at 92.2 µM (top of the series), DMSO = 0%, tamoxifen = 100%. In outline: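 Jurkat cells (5000/well) in complete medium were treated with compounds for 16 hr at 37 °C, then Caspase-Glo 3/7 luminescence was read after 20 min at room temperature. Data normalized to DMSO (basal) and 100 uM tamoxifen (100%); AC50 from Hill fit.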

Assay [17] is described as follows: Cellular Toxicity (caspase-3) HUV-EC-C (AID 656). The conditions noted are these: HUV-EC-C cells, caspase-3 activation (apoptosis), vehicle = 0, 100 µM tamoxifen = 100%; series mostly up to 92.2 µM. In outline: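 HUV-EC-C endothelial cells, 1000/well, were pre-incubated 5 hr at 37°C, then exposed to compounds for 16 hr at 37°C. Caspase-Glo 3/7 luminescence was read after 20 min at room temperature. AC50 came from Hill fits, normalized to DMSO and 100 uM tamoxifen.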

The nature of assay [18]: Cellular Toxicity (caspase-3) SHSY5Y (AID 657). The conditions noted are these: SH-SY5Y caspase-3 activation, DMSO zero, 10 µM staurosporine = 100%; series mostly up to 91.7 µM. A digest of the protocol:
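SH-SY5Y human neuroblastoma cells (1500/well) were treated with compounds for 16 h at 37 °C, then Caspase-Glo 3/7 luminescence was read after 1 h at room temperature. Data normalized to DMSO and 10 uM staurosporine; AC50 from Hill fits.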

Assay [19] is described as follows: Cellular Toxicity (caspase-3) BJ (AID 658). The conditions noted are these: BJ fibroblasts, luminescence, normalized: DMSO 0%, staurosporine 100%; series mostly up to 91.7 µM. A digest of the protocol: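 Luminescent aminoluciferin-substrate cleavage reports caspase 3/7 activity in normal human BJ fibroblasts after 16 hr compound exposure at 37 °C. Normalized to DMSO (basal) and 10 uM staurosporine (100%); AC50 from Hill fit of concentration-response.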

Assay [20] in a line: Cellular Toxicity (caspase-3) MRC-5 (AID 659). The conditions noted are these: MRC-5 cells, luminescence, normalized: DMSO 0%, 10 µM staurosporine 100%; series mostly up to 91.7 µM. A digest of the protocol:
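Luminescence from caspase-cleaved aminoluciferin substrate (Caspase-Glo 3/7, 1 hr RT) reports caspase 3/7 activity in MRC-5 lung fibroblasts after 16 hr compound exposure. Normalized to DMSO basal and 10 uM staurosporine as 100%; AC50 from Hill fits.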

Structures are written as SMILES. A number with no mark means an inactive call. Results filed as inconclusive are left out. Active and inactive are the calls of the source. Unless noted, calls follow the shape of the dose curve; as a rule, active = well fitted curve in the direction sought with a large enough effect; inconclusive = small, poorly fitted or top-dose-only effect, or another doubt; inactive = no such curve, though single readings can be large; an effect the other way counts as inactive or inconclusive. Bounds are passed on as bounds.

For the compound `CCC=O`, the Potency in assay [1], in assay [2], in assay [3], in [4], in assay [5] and in assay [6] was above 92 µM throughout. The compound was classed as inactive in [7], in assay [17], in [18] and in assay [19]. Moreover, the activity change, negative = cytotoxicity in assay [8] is 1.92%. The Potency entry in assay [9], in assay [10], in [11], in assay [12], in [13] and in assay [14] was “inactive” throughout. For the same compound, in assay [15], the Potency result is “inactive”. Further, in [16], the caspase-3 activation is 3.47%.

Turning to `C1CCC2OC2C1` (stereo unspecified), the Potency in [1], in assay [2], in assay [3], in assay [4], in [5] and in assay [6] was above 92 µM throughout. Besides, the compound was called inactive in assay [7], in [17], in [18] and in assay [19]. For the same compound, the activity change, negative = cytotoxicity in assay [8] is -14.9%. The Potency result in assay [9], in assay [10], in [11], in [12], in assay [13] and in assay [14] was “inactive” each time. The Potency result in assay [15] is “inactive”. Also, in assay [16], the caspase-3 activation is 0.319%.

`CCCC(Cl)CCCC(Cl)CCC(Cl)CCC(Cl)CCC(Cl)CCCC(Cl)CCC` (stereo unspecified): the Potency in assay [1], in assay [2], in [3], in assay [4], in assay [5] and in [6] was above 92 µM throughout. The outcome in assay [7], in [17], in assay [18] and in [19] was inactive. Moreover, the activity change, negative = cytotoxicity in [8] was -0.927%. Further, the Potency entry in assay [9], in assay [10], in assay [11], in [12], in assay [13] and in assay [14] was “inactive” throughout. In addition, the Potency entry in assay [15] is “inactive”. Also, the caspase-3 activation in assay [16] was -0.794%.

For the compound `c1ccc2c(c1)ccc1ncccc12`, the Potency in [1], in assay [2], in assay [3], in [4], in [5] and in assay [6] was above 92 µM each time. Moreover, the compound was called inactive in assay [7], in assay [17], in assay [18], in assay [19] and in [20]. Further, in assay [8], the activity change, negative = cytotoxicity was -0.126%. For the same compound, the Potency entry in assay [9], in assay [10], in assay [11], in [12], in [13] and in [14] was “inactive” throughout. Further, the Potency entry in [15] was “inactive”. Besides, in [16], the caspase-3 activation was 3.47%.

With `CC1=C(/C=C/C(C)=C/C=C/C(C)=C\C=O)C(C)(C)CCC1`, the Potency in assay [1] is 24.4 µM (active); in assay [2], 22.2 µM (active); in assay [3] it was 51.9 µM (active); in assay [4], 66.1 µM (active); in assay [5] it was 39.8 µM (active); in assay [6], 31.7 µM (active). Also, the Potency in [8] is 25.1 µM (active); in assay [10] it was 31.6 µM (active); in assay [11], 12.6 µM (active); in [12], 20 µM (active); in [13] it was 12.6 µM (active); in assay [14] it was 12.6 µM (active). Moreover, in assay [15], the Potency is 63.1 µM (active). For the same compound, in assay [7], the call was inactive. Besides, the activity change, negative = cytotoxicity in [9] was -120% (active).

Consider `CC(C=O)Cc1ccc(C(C)(C)C)cc1` (stereo unspecified), for which the Potency in assay [1], in [2], in assay [3], in assay [4], in assay [5] and in [6] was above 92 µM in each case. Besides, the outcome in assay [7], in [17], in [18] and in assay [19] was inactive. Moreover, the activity change, negative = cytotoxicity in assay [8] was -7.79%. For the same compound, the Potency result in assay [9], in assay [10], in assay [11], in assay [12], in assay [13] and in [14] was “inactive” throughout. In addition, in assay [15], the Potency result was “inactive”. Moreover, the caspase-3 activation in assay [16] is 2.85%.
